Assay outcomes deposited in PubChem by National Center for Advancing Translational Sciences (NCATS).
This is a sample that favours compounds with a hit; in the whole collection about 6% have one here.
DRD3 agonist: agonists of human D3 dopamine receptor. 410,000 tested, 0.58% active. max activation, %. P35462. D3R DiscoveRx beta-arrestin cells, luminescence, 90 min; in the data active = max activation above about 30%
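Agonist-mode cell screen: cells plated at 1500/well and incubated overnight at 37 °C, then exposed to library compounds for 90 min at 37 °C. Detection reagent was added for 30–60 min at room temperature, and luminescence was read.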
D1 antag: blocks dopamine activation of the human D1 receptor | HEK293 TREx D1 cells, calcium flux, dopamine EC80; stronger effect = lower value | P21728 | AID 504652 | activity change, negative = inhibition, % at 10 µM | 360,000 tested, 3.2% active; in the data active = activity change below about -30%
Target sequence (P21728 whole entry, looked up): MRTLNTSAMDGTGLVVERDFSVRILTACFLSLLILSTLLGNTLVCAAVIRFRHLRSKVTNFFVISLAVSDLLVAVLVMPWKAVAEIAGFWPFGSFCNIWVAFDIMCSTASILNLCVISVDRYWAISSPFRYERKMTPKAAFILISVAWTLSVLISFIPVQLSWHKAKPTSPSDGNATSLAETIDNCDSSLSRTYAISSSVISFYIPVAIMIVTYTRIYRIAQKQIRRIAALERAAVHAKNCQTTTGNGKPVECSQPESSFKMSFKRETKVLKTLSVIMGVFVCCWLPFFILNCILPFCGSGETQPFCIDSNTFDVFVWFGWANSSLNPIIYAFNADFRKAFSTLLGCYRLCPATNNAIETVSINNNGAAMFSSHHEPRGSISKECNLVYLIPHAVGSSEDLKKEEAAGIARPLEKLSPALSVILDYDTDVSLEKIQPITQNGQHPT
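Tetracycline-induced HEK293 Trex D1 cells, force-coupled to calcium, dye-loaded; compounds added and read 180 s, then EC80 dopamine added and calcium flux tracked kinetically another 180 s.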
D1 potentiator: enhances dopamine response at the human D1 receptor; 360,000 tested, 0.036% active; potentiation, % at 10 µM; AID 504651; HEK293 TREx D1 cells, calcium flux, dopamine EC20 potentiation; P21728; in the data active = potentiation above about 30%
DRD3 antagonist: antagonists of human D3 dopamine receptor | P35462 | D3R cells, DiscoveRx beta-arrestin luminescence, antagonist mode; stronger effect = lower value | max response, negative = inhibition, % | 360,000 tested, 2.5% active; in the data active = max response below about -50%; inconclusive = no clear call, values can overlap the other calls
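Cells expressing the human receptor were seeded at 1500 cells/well, incubated overnight at 37 degrees C in 5% CO2, then exposed to library compounds with dopamine controls for 90 minutes at 37 degrees C before luminescent detection.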
D1 agonist: human D1 receptor agonism | activation, % at 2 µM | 360,000 tested, 1% active | P21728 | HEK293 T-REx D1 cells, calcium flux, agonist mode; in the data active = activation above about 30%
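Agonism was scored from calcium flux recorded over 180 s (1 read/s) after pintool compound addition, following a 10-cycle baseline. Cells were inducible force-coupled HEK293 TREx D1, plated overnight at 30 C and loaded with no-wash calcium dye.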
Large screens that a line does not name were inactive; ! = a repeat was not active.

CCC(C)NC(=O)c1ccc(CN2CCc3ccccc3C2)cc1 (stereo unspecified)	DRD3 antagonist -66
COc1ccc(OC)c(/C=C2\N=C(c3ccccc3)OC2=O)c1	D1 agonist 74
CC(C)(C)NC(=O)CCSc1nc(-c2ccc3c(c2)OCO3)cc(C(F)(F)F)n1	none (no result: DRD3 antagonist)
CCC(=O)Nc1cccc(-c2nnc(SCC(=O)c3ccccc3)n2C)c1	DRD3 antagonist -52.4
O=C(/C(N=Nc1cccc([N+](=O)[O-])c1)=C(/O)c1ccc(Br)cc1)C(F)(F)F	D1 antag -30.0 (no result: DRD3 agonist, DRD3 antagonist)
CC1CC(O)CC(C)(C)C1 (stereo unspecified)	none (no result: D1 antag, D1 potentiator, DRD3 antagonist, D1 agonist)
COCCCNC(=O)[C@H](Cc1ccccc1)NC(=O)CC[C@H]1O[C@@H](n2ccc(=O)[nH]c2=O)[C@H](O)[C@@H]1O	DRD3 antagonist -56 (no result: D1 antag, D1 potentiator, D1 agonist)
COc1ccc(-n2cc(C#N)c(=O)n(Cc3ccc(F)cc3)c2=O)cc1	none
O=C1NC(=O)[C@@H]2C3c4ccccc4C=CN3[C@H](C(=O)c3cccs3)[C@H]12 (stereo partly specified)	D1 antag -70 (no result: DRD3 agonist, DRD3 antagonist)
CS(=O)(=O)c1ncc(Cl)c(C(=O)Nc2ccc3ccccc3c2)n1	D1 antag -33.1, DRD3 antagonist -117.1
Fc1ccc2[nH]c(-c3cccs3)cc2c1	none (no result: DRD3 antagonist)
COC(CNC(=O)c1ccc(N2CCCC2=O)cc1)OC	DRD3 antagonist -50.9
O=C(CCN1CCC(c2ccccc2)C1)c1ccc2c(c1)OCCO2 (stereo unspecified)	DRD3 antagonist -66
CCN(CC)C(=O)C1CCCN(Cc2ccc3c(c2)OCO3)C1 (stereo unspecified)	none
N#C/C(=C/c1ccc(Sc2nc3ccccc3[nH]2)o1)c1ccccc1F	D1 agonist 39.0
COc1ccccc1NS(=O)(=O)c1cccc(NC(=O)Nc2ccccc2)c1	D1 antag -33
CC1=CC(=O)NS(=O)(=O)O1	none (no result: D1 antag, D1 potentiator, DRD3 antagonist, D1 agonist)
CC(CCc1ccc(O)cc1)NC(c1ccccc1)c1ccc(Cl)cc1 (stereo unspecified)	none
CCNS(=O)(=O)c1ccc(CCC(=O)N2CCc3ccccc3C2)cc1	DRD3 antagonist -72
Cc1c(Cl)cccc1NC(=O)CSc1nc(=O)n(Cc2ccco2)c2c1CCC2	none (no result: D1 antag, DRD3 antagonist)
COc1ccccc1N1CCN(C(=O)c2ccc3c(c2)N(Cc2cc(C)ccc2C)C(=O)c2ccccc2S3(=O)=O)CC1	none (no result: DRD3 antagonist)
COc1ccc(C2=C(C)C(=NCCCN3CCN(c4cc(C)ccc4C)CC3)NS2(=O)=O)cc1	none (no result: DRD3 antagonist)
Nc1c(C(=O)Nc2cccc(F)c2)sc2nc(-c3cccs3)ccc12	D1 agonist 32.5 (no result: DRD3 antagonist)
Cc1ccccc1-c1nc(CSc2nc3c(c(=O)[nH]2)CCC3)c(C)o1	DRD3 agonist 30.2
O=C1C2CCCN2C(=O)N1CCCN1CCN(c2cccc(Br)c2)CC1 (stereo unspecified)	DRD3 antagonist -77.8
Cc1ccc(S(=O)(=O)N2CCOCC2)cc1C(=O)Nc1ccccc1C(=O)O	none (no result: DRD3 antagonist)
COc1cc(/C=N/NC(=O)c2nnn(-c3nonc3N)c2C(C)C)ccc1OCc1ccc(F)cc1	DRD3 agonist 56.7
Cc1cc(Cl)ccc1C(=O)C1CCCN(C(=O)c2cscn2)C1 (stereo unspecified)	none
O=C(Nc1cccnc1)c1ccc(CN2CCc3ccccc3C2)cc1	DRD3 antagonist -74
CC1(C)CC(=O)C([N+](=O)[O-])=C(NCCCO)C1	none
CCCCS/C(N)=N/N=C/c1cc(C)ccc1O	DRD3 antagonist -54.8
Cc1ccccc1NC(=O)c1cnc2sc(N3CCCC3)nn2c1=O	none (no result: DRD3 antagonist)
O=C(NCCS(=O)(=O)N1CCN(c2ccccc2F)CC1)c1ccccc1C(F)(F)F	none (no result: DRD3 antagonist)
O=C(COC(=O)c1ccccc1NS(=O)(=O)c1cccs1)NC1CCCCC1	D1 antag -55
Nc1nonc1C(=O)OCC(=O)N1CCOCC1	none
CC1(C)Cc2cccc(OCC(=O)N3CCN(c4ccccc4)CC3)c2O1	none
COc1ccc(/C=C2\SC(=S)N(CC3CCCO3)C2=O)cc1 (stereo unspecified)	none
COc1ccc(NC(=O)CSc2nnc(-c3nonc3NC(C)=O)n2C)cc1Cl	none (no result: DRD3 antagonist)
CCOC(=O)CNC(=O)Cn1nc(N2CCN(c3ccccc3)CC2)ccc1=O	none (no result: DRD3 antagonist)
Cc1ccc(CSc2nnc(-c3cccs3)n2C)cc1	D1 antag -40.1
O=C(/C=C/c1ccc([N+](=O)[O-])cc1)NCCSc1ccccc1	D1 antag -30
Cc1noc(/C=C/c2ccccc2F)c1S(=O)(=O)N1CCC(C(=O)N2CCOc3ccccc32)CC1	none (no result: DRD3 antagonist)
O=C(Nc1nnc(-c2ccccc2Cl)o1)c1ccc(S(=O)(=O)N2CCCCCC2)cc1	none
Cn1nnnc1SCCCNCc1cccc(OCc2ccccc2F)c1	D1 agonist 45 (no result: DRD3 antagonist)
Clc1ccc(SCc2csc(N3CCOCC3)n2)cc1	none
O=C(CN1CCC(C(=O)c2ccc(F)cc2)CC1)Nc1ccc(F)cc1	DRD3 antagonist -71
COc1ccc(NS(=O)(=O)c2cccc(C(=O)NCC(c3ccco3)N3CCCCC3)c2)cc1 (stereo unspecified)	none
Cc1cc(C)c(C)c(OCCOCCN2CCN(C)CC2)c1	none
CC(C)(C)OC(=O)NCCCCCNC(=O)c1[nH]cnc1C(=O)NC1CCN(C(=O)OC(C)(C)C)CC1	none
CN(Cc1ccccc1)C(=O)c1ccc(NC(=O)Cc2cccc(NC(=O)C3CCN(C(=O)C4CC4)CC3)c2)cc1	D1 agonist 251.5
Cc1cc(-c2ccc(C)c(S(=O)(=O)NCCCN3CCCCCC3)c2)on1	none
CN(CC(=O)Nc1ccc(F)c(F)c1F)C(=O)c1cc(S(=O)(=O)N(C)C)ccc1N1CCCC1	none (no result: D1 antag, D1 potentiator, D1 agonist)
Cc1ccc(NS(=O)(=O)c2ccc(C(=O)N3CCCC(C(F)(F)F)C3)cc2)cc1 (stereo unspecified)	D1 antag -62, D1 agonist 70
CCc1c(C)nc2c(-c3ccccc3)c(C)[nH]n2c1=O	none
NC(C(=O)O)C1ON=C(Cl)C1O (stereo unspecified)	none (no result: D1 antag, D1 potentiator, D1 agonist)
O=C(CCC(=O)N1CCOc2ccccc21)NCCCN1CCN(Cc2ccccc2)CC1	D1 antag -38.5, DRD3 antagonist inconclusive
O=C1CC=Nc2ccc([N+](=O)[O-])cc21	none (no result: D1 antag, D1 potentiator, D1 agonist)
O=[N+]([O-])c1cccc(/C=N/n2c(-c3cccnc3)n[nH]c2=S)c1	none
O=C(NCC1CCCO1)c1ccc(S(=O)(=O)N2CCC(c3nc4ccc(Cl)cc4[nH]3)CC2)cc1 (stereo unspecified)	DRD3 antagonist -61.9
Cn1nnnc1Sc1ncnc2scc(-c3cc4ccccc4o3)c12	D1 antag -44! (no result: DRD3 agonist, DRD3 antagonist)
CN(C)c1ccc(/C=C2/SC(=O)N(CCN=C3NS(=O)(=O)c4ccccc43)C2=O)cc1	D1 agonist 39.8
O=C(NC1CCCc2ccccc21)c1ccc(=O)[nH]c1 (stereo unspecified)	D1 antag -39
Fc1ccccc1NC(=S)NNc1ncc(C(F)(F)F)cc1Cl	none
O=C(COC(=O)Cc1cccc(F)c1)NCCc1ccccc1	D1 antag -68
CCOC(=O)C1=C(C)N=C2c3ccccc3C(=O)C2C1c1ccc(Cl)cc1 (stereo unspecified)	DRD3 antagonist inconclusive
CCCOc1ccc(C(=O)NNC(=S)NC(=O)CC)cc1	D1 antag -71.3, DRD3 antagonist inconclusive
Cc1ccc(CNC(=O)CSc2c3c(nc4cc(Cl)ccc24)CCCC3)o1	DRD3 antagonist -76.3
Cc1ccc(NC(=O)C(=O)NCCc2c[nH]c3ccccc23)c(C)c1	D1 agonist 30
COc1cc(NC(=O)CN2CCN(c3ccc(F)cc3)CC2)cc(OC)c1	none (no result: DRD3 antagonist)
